Screens (PubChem)
Most compounds without a hit are left out; they make up all but 5.3% or so of the library.
FMDV antiviral: blocks foot and mouth disease virus | FMDV antiviral cell-based qHTS | 410,000 compounds, 1.2% hits | Potency, µM (series often up to 57.9 µM), most hits filed as inhibitors; calls by dose curve; tested in HEK293T cells; note: read-out not given here; nearly all actives have a fitted effect of over 45% in size
Vaccinia mCherry: inhibitors of vaccinia virus infection (mCherry reporter signal); Vaccinia virus mCherry reporter infection, fluorescence; Potency, µM (titrated, usually from 36.5 µM), most hits filed as inhibitors; 310,000 compounds, 0.63% hits; AID 720579; calls by dose curve; tested in A549 cells; note: nearly all actives have a fitted effect of over 35% in size
LASV entry inh: inhibitors of Lassa virus binding or cell entry | Lassa virus pseudotype entry inhibition, cell reporter | Potency, µM (doses to about 37.9 µM), most hits filed as inhibitors | 300,000 compounds, 1.2% hits | AID 540256; calls by dose curve; tested in HEK293 cells; note: nearly all actives have a fitted effect of over 50% in size
HCV inh: inhibitors of hepatitis C virus infection. Huh7.5.1 HCVcc-Cre infection, luciferase reporter, 44 h. Potency, µM (titrated, usually from 41.8 µM), actives largely listed as inhibitors. 340,000 compounds, 3.4% hits. AID 651820; active = well fitted inhibition curve with a large enough effect; inconclusive = small, poorly fitted or top-dose-only effect, or another doubt; inactive = no such curve, though single readings can be large or run the other way
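Luciferase read-out (15 sec integration) after a 15 min room-temperature substrate step quantifies HCVcc-Cre infection. Cells, 1,000 per well, had compound added 4 h post-plating, then virus at ~0.5 moi, and were cultured 44 h.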
VACV Venus inh: vaccinia inhibition (Venus reporter) | Vaccinia virus Venus reporter expression, fluorescence | Potency, µM (doses to about 36.5 µM), hits mostly inhibitors | 330,000 compounds, 0.46% hits | AID 720580; calls by dose curve; tested in A549 cells; note: nearly all actives have a fitted effect of over 30% in size
MARV entry inh: Marburg virus entry inhibition. Marburg virus pseudotyped entry inhibition, cell reporter. Potency, µM (titrated, usually from 37.8 µM), usual class: inhibitors. 300,000 compounds, 1.8% hits. AID 540276; calls by dose curve; tested in HEK293 cells
A number is an active result; - = inactive; ? = inconclusive; . = no result given; [ ] = another dose, or the depositor's remark.

SMILES	FMDV antiviral	Vaccinia mCherry	LASV entry inh	HCV inh	VACV Venus inh	MARV entry inh
CCN1C(=O)CC(CC(=O)N2CCCCC2c2nccs2)(c2ccccc2C)C1=O (stereo not given)	-	-	.	.	-	.
Cn1c(-c2ccncc2)nc2cc(C(=O)N3CCCC3c3nccs3)cc(NC(=O)C3CCC3)c21 (stereo not given)	-	-	.	.	-	.
c1ccc(CCNc2ncnc3sccc23)nc1	-	-	?	?	-	?
CCCn1c(SCC(=O)Nc2ccc(C(=O)Nc3ccccc3OC)cc2)n[nH]c1=O	32µM	-	-	?	-	-
Cc1cc(C)cc(C(=O)OC2C[C@H]3CC[C@@H](C2)N3C)c1 (stereo not given in full)	-	.	.	.	.	.
Cc1cc(C)cc(NC(=S)NCc2ccc3[nH]c4c(c3c2)CCCC4)c1	-	?	3.66µM	?	-	?
CCOC(=O)c1c(C)[nH]c(C(=O)COC(=O)c2c(CC)noc2C)c1C	-	-	?	14.1µM	-	-
Cc1ccc(Cl)cc1NC(=O)NCc1cccnc1	-	-	-	-	-	?
CCCCCCCCCCCCCC(=O)Nc1ccc(/C=C/c2ccnc3ccccc23)cc1	.	-	.	.	-	.
CCCOC(=O)c1cccc(Nc2nc(-c3cccnc3)nc3ccccc23)c1	25µM	?	?	?	?	10µM
Cc1ccc(Oc2nc3c(c(=O)n(Cc4ccccc4)c(=O)n3C)n2C)cc1C	14µM	-	?	.	-	?
O=C1NC[C@H](Cc2ccccc2)N(C[C@@H]2CCCN2C[C@H](Cc2ccccc2)N2C[C@H](Cc3ccccc3)N(CC3CCCCC3)C(=O)C2=O)C1=O	-	-	.	.	-	.
CC1CCC/C=C/C(=O)c2c(O)cc(O)cc2CC(=O)O1 (stereo not given)	31.6µM	7.08µM	.	-	?	.
Cn1c(=NC(=O)c2ccco2)sc2ccccc21	-	-	.	?	-	?
Cc1cnc(-n2ncc(C(=O)NCCCc3ccncc3)c2C)nc1-c1ccc(F)cc1	-	-	.	.	?	.
Nc1nc(SCC(=O)O)c2[nH]cnc2n1	.	-	.	.	-	.
COc1ccc(Cl)cc1NC(=O)CCn1nc(C)cc1C	-	-	-	.	-	.
COCCCNC(=O)C[C@H]1C[C@H](C(=O)N2CCCCC2)[C@@]2(CCc3ccccc3)c3[nH]c4cc(-c5ccco5)ccc4c3CCN2C1=O	-	-	.	-	?	.
Cc1ccc(NC(=O)c2cc(S(=O)(=O)N3CCCCC3)cs2)cc1	.	-	21µM	?	?	-
CN(Cc1ccccc1)C1=CC(=[N+]2CCCCC2)CC(C)(C)C1	?	-[7.34 µM]	.	2.82µM	-[7.34 µM]	.
COc1cc(Cl)c(C)cc1NC(=O)Cn1ncc2c([nH]c3ccccc32)c1=O	-	-	-	.	-	.
N#Cc1nc(N2CCCC2)nc(N2CCCC2)n1	?	?	-	7.1µM	?	?
CN(C)S(=O)(=O)Oc1ccc(C(=O)Nc2cccc(Cl)c2)cc1	-	-	-	-	-	?
CCn1c(=O)n(CC)c2cc(N3CCCC3)c(NC(=O)c3cccc(Cl)c3)cc21	?	?	.	6.3µM	-[7.34 µM]	.
CC1(C)C[C@H]2C=C(C=O)[C@]3(C=O)C[C@]3(C)[C@H]2C1	25µM	?	3.7µM	3.2µM	?	?
SMILES	FMDV antiviral	Vaccinia mCherry	LASV entry inh	HCV inh	VACV Venus inh	MARV entry inh
CCN(CC)c1ccc(Nc2nc(N3CCOCC3)c3ccccc3n2)cc1	?	.	18µM	4.5µM	.	?
O=C(CSc1ncnc2ccccc12)Nc1cc(S(=O)(=O)N2CCCCC2)ccc1Cl	?	?	?	10µM	?	?
c1ccc(-c2nc(SCC3CCCCO3)n[nH]2)cc1 (stereo not given)	.	-	.	.	-	.
CCn1cc(C(=O)NCc2ccc(Cl)cc2)c(=O)c2cc(S(=O)(=O)N(C)C3CCCCC3)ccc21	-	-	?	.	?	2.8µM
O=C(CCSc1nc(-c2ccco2)cc(C(F)(F)F)n1)NCC1CCCO1 (stereo not given)	-	.	-	10µM	-	-
COc1ccc(NC(=O)C2CCCN(c3ncnc4c3nc3n4CCCCC3)C2)c(OC)c1 (stereo not given)	-	-	-	.	-	.
O=[N+]([O-])c1ccc(NN=Cc2ccccc2)nc1	-	-	-	-	-	-
O=C(Nc1nnc(-c2ccccc2)o1)c1ccc(Cl)cc1	-	-	?	-	-	13µM
COc1ccc(OC)c(NC(=O)C(C)n2nc(C)c3c(C)n(-c4ccccc4)nc3c2=O)c1 (stereo not given)	-	-	-	.	-	.
O=C(C[C@H]1C[C@H](C(=O)N2CCCCC2)[C@@]2(CCc3ccccc3)c3[nH]c4ccc(Cl)cc4c3CCN2C1=O)NCCCn1ccnc1	?	-	.	25µM	11µM	.
CC(=O)O[C@H]1[C@H]2O[C@]23[C@@H]2CC[C@]4(O)C[C@@H](O)CC[C@]4(C)C2CC[C@]3(C)[C@H]1c1ccc(=O)oc1 (stereo not given in full)	?	32µM	.	3.2µM	0.032µM	.
CCN(CC)CCN(Cc1cc2cc(C)ccc2[nH]c1=O)C(=O)Nc1ccccc1OC	-	.	-	-	-	?
CCn1c(=O)c(=O)n(CC)c2cc(N3CCCCC3)c(NC(=O)c3cccc(OC)c3)cc21	-	-	-	.	-	-
O=C(CSc1nc(-c2ccco2)cc(C(F)(F)F)n1)Nc1ccc(C(=O)N2CCCCC2)cc1	?	-	.	11µM	-	-
C1=CN2CC=Cc3cc(/C=C/c4ccnc5ccccc45)cc(c32)C1	.	-	.	.	-	.
CC1(C)Cc2c(C#N)c(N3CCN(C(=O)c4ccco4)CC3)nc(Cc3ccccc3)c2CO1	40µM	-	-	-	-	?
COc1ccc(Nc2nc(N3CCN(S(=O)(=O)N(C)C)CC3)nc3ccccc23)cc1	-	.	.	11.2µM	.	.
COc1ccccc1NC(=O)COc1ccc(Br)cc1CNC1CCCC1	-	-	.	?	-	5.6µM
COc1ccccc1NS(=O)(=O)c1cccc(NC(=O)Nc2cccc(Cl)c2)c1	?	?	13µM	?	?	?
CCOC(=O)N1CCN(C(=O)c2cc(COc3ccc4ncccc4c3)on2)CC1	?	-	-	7.9µM	-	?
CCC(=O)N1CCN(c2ccc(NC(=O)COc3ccc(C)cc3C)cc2)CC1	-	-	-	?	-	?
Cc1ccc(NC(=O)c2ccc3c(c2)OCO3)cc1S(=O)(=O)N1CCOCC1	-	.	.	-	.	.
C=CCn1c(O)c(N=NC(=O)C(O)c2ccccc2)c2ccccc21 (stereo not given)	-	.	.	-	.	.
O=c1c2sc3nc(N4CCOCC4)c4c(c3c2ncn1-c1ccccc1)CCCC4	?	?	?	10µM	?	?
COc1cc(CNCc2cccs2)ccc1OCC(=O)NC(C)(C)C	-	-	-	?	-	9.2µM
SMILES	FMDV antiviral	Vaccinia mCherry	LASV entry inh	HCV inh	VACV Venus inh	MARV entry inh
Nc1cc2c3c(cccc3c1)C(=O)N(CCN1CCCC1)C2=O	-	?	?	10µM	?	6.3µM
O=C(Nc1ccccc1)N1CCN(c2nc3ccccc3s2)CC1	?	.	-	?	.	-
Cc1ccc(C(=O)NS(=O)(=O)c2ccccc2)cc1	-	-	-	3.2µM	-	-
COc1ccccc1-c1cc(C(=O)N/N=C/c2sccc2C)c2ccccc2n1	?	.	?	?	-	13µM
COc1cccc(OC)c1C1=CC(=O)C[C@H](c2ccc3c(c2)OCO3)C1	-	?	.	?	-	.
COc1ccc(OC)c(-c2ccnc(-n3ncc(C(=O)N(C)CCc4ccccn4)c3C)n2)c1	-	-	.	.	-	.
CC(=O)NC(=C(Cl)Cl)S(=O)(=O)c1ccccc1	22µM	7.9µM	?	?	8.9µM	10µM
CCN1CCN(Cc2ccc(NC(=O)c3cc(NC(=O)c4cc(C)on4)cc(OC)c3)cc2C(F)(F)F)CC1	?	-	.	?	?	.
CCCCCCCCCCCCC[N+](C)(C)Cc1ccccc1	28µM	11µM	.	.	11µM	.
